Source: ChEMBL document CHEMBL3988442, “University of Dundee, Small-Polar-MMV Screening Library” (2021)
Among all 48,000 compounds or so, about 13,000 (27%) showed an effect of 50% or more. Some of the results follow.

tested on: Wolbachia pipientis; assay: Anti-Wolbachia Cell-Based Screen; format: functional; parameters: scale not given: in the data most compounds retested in dose-response had high values; settings: 5 µM

Structure (SMILES) | Percent Effect
O=C(O)C(F)(F)F.O=S(=O)(c1ccccc1)N1CCC2(CCCN2Cc2cccc(Cl)c2)C1 (configuration not stated) | -34.27%
Cc1sc2c(C3CCCNC3)nc(Nc3cccc(F)c3)n2c1C.Cl (configuration not stated) | 138.6%
CCS(=O)(=O)N1C[C@H]2CN(Cc3cccc(C)c3)C(=O)[C@H]2C1 | 103%
CC(Oc1cccc(Cl)c1)C(=O)Nc1cnn(CCN(C)C)c1 (configuration not stated) | -6.613%
CNC(=O)CN(C)C1CCN(c2ccc(Cl)cc2)CC1 | 12.22%
Cc1ncc2c(c1CNC(=O)C1(c3ccc(F)cc3)CC1)CCNC2 | 13.15%
CC(C)C(=O)N(C)Cc1nc(N2CCCC2)ncc1-c1ccncc1.Cl | 82.87%
Cc1ccc(C(NC(=O)CC2CCN(C(C)C)CC2)C(=O)O)cc1 (configuration not stated) | -11.69%
NC(=O)CSc1ccccc1NC(=O)C1CCCC1 | 99.94%
CC(C)(C)C(=O)NC(c1nccs1)C1CCN(CC2CCCCC2)CC1.Cl (configuration not stated) | 130.3%
Cc1ccc(-c2noc(CN3CC(n4cc(C)cn4)C3)n2)cc1 | 109%
CC(O)CN1CCN(C(=O)c2ccc(N(C)C)nc2)CC1 (configuration not stated) | 3.143%
COC(=O)C1CN(CC(=O)Nc2cccc(OC)c2)c2ccccc21 (configuration not stated) | 10.48%
C=C(C)CN(CC)S(=O)(=O)c1cccc(F)c1C#N | -7.097%
Cc1cn2cc(C(=O)NC3CCCN(c4ncccn4)C3)ccc2n1 (configuration not stated) | -3.56%
COCc1cccc(C(=O)N2CCCC2)c1 | -4.067%
CN(C(=O)CN1CCCC1c1cnn(C)c1)C1(C#N)CCCCC1 (configuration not stated) | 17.82%
Cc1cccc(CN2C[C@@H]3CN(C(=O)NC(C)C)C[C@@H]3C2=O)c1 | 0.03785%
CCC1CN(Cc2ccccc2)CCN1Cc1nnc(C2CCC2)o1 (configuration not stated) | 7.114%
CC(C)C1C(=O)NCCN1C(=O)CCCc1nc(C(C)(C)C)no1 (configuration not stated) | -23.49%
CC(C)(O)CCc1cccc(C(=O)N2CCC[C@H]2CN2CCCC2)c1 | 96.29%
O=C(CCn1ccc2ccccc21)N1CCC(Nc2cccnc2)CC1 | -9.935%

Structure (SMILES) | Percent Effect
O=C1NCCN2CCN(Cc3ccc(Cl)c(Cl)c3)CC12 (configuration not stated) | -5.038%
CCc1nc(CN2CCCN(C(=O)c3occc3C)CC2)cs1 | 10.15%
CCOCC1CN(S(=O)(=O)c2ccccc2)Cc2nccn2C1 (configuration not stated) | 89.2%
CC(=O)N[C@H]1CCN2C(=O)[C@@H](Cc3c[nH]c4ccccc34)NC(=O)[C@H]12 | -9.075%
COC(=O)C(O)C1CCN(Cc2cccc(-n3cccn3)c2)CC1 (configuration not stated) | 8.265%
CSCC(CCO)NC(=O)Nc1cccc(Br)c1 (configuration not stated) | -3.109%
CN(CCc1ccccc1)c1cnn(CC(=O)N2CCSCC2)c(=O)c1 | -7.275%
CCN1CCN(c2ccc(F)cc2C(C)NCc2cscn2)CC1 (configuration not stated) | 16.44%
CCc1ocnc1C(=O)N1CCC(n2cc(-c3ccsc3)nn2)CC1 | -3.384%
Cc1cc(=O)n(CC(=O)NC2CCCCC2)c2ccccc12 | -8.945%
CN(C)Cc1cnc2n1CCN(C(=O)Cc1cccc(F)c1)CC2.O=C(O)C(F)(F)F | -14.88%
COCCS(=O)(=O)Cc1nnnn1-c1ccccc1 | 8.083%
CN(CCC1CCOCC1)C(=O)C1CCC(=O)N(Cc2ccccn2)C1 (configuration not stated) | 12.01%
NC(=O)C1CN(C(=O)Nc2ccccc2SC(F)(F)F)CCO1 (configuration not stated) | -3.203%
FC(F)(F)C1CCc2nnc(CNCc3ccsc3)n2C1 (configuration not stated) | 11.3%
CCN1CCN(C)C2(CCN(Cc3ccsc3)CC2)C1=O.O=C(O)C(F)(F)F.O=C(O)C(F)(F)F | 94.35%
Cn1cc(C(=O)N(Cc2ccco2)Cc2cccs2)ccc1=O | -5.076%
CCOC(=O)CNC(=O)c1cccnc1Sc1cc(OC)ccc1OC | 162.1%
Cc1cc(C)c(CNC(=O)N(C)Cc2sccc2C)c(=O)[nH]1 | -0.6521%
Cc1cccc2c1nc(COCC(=O)O)n2-c1cnc(N)cn1 | 0.6066%
Cc1nccn1CCCC(=O)N1CCC2(CCC(=O)N(C(C)C)C2)CC1 | 98.73%
CC(C)(CNC(=O)c1ccco1)CNC(=O)c1ccco1 | -33.3%

Structure (SMILES) | Percent Effect
O=C(Nc1cccnc1)c1ccc(-n2cncn2)nn1 | 4.763%
O=C(c1n[nH]c2c1CCC2)N1CCCC1c1nc(-c2ccccn2)no1 (configuration not stated) | 14.67%
O=C1C[C@H]2CC[C@@H](CN1)N2C(=O)Cc1ccsc1 | 116.9%
COCCn1c(=O)n(C)c(=O)c2ccc(C3CCC(CN)CC3)nc21.Cl (configuration not stated) | 114.4%
CC(CNC(=O)N1CCN(c2ncccn2)CC1)Cc1cccs1 (configuration not stated) | -35.53%
Cc1ccc(C(=O)N(C)Cc2csc(Br)c2)c(=O)[nH]1 | 125.8%
CN1CCC(N[C@@H]2CO[C@H](CNC(=O)Nc3ccccc3)[C@H]2O)CC1 | -15.1%
O=C(CCN1C(=O)CCC1=O)Nc1ccc(Oc2ccc(Cl)cc2)nc1 | -10.42%
CC(C)C(C)(O)CNc1cccc(F)c1C#N (configuration not stated) | 29.17%
Cc1cc(C2CCCN(C(=O)c3cccnc3)C2)ccn1 (configuration not stated) | 84.57%
CC(C)c1cccc(-n2cc(O)c(C(=O)NCCCn3cccn3)n2)c1 | -4.081%
Cc1ccccc1S(=O)(=O)N1CCc2c(ncnc2N(C)C)C1 | -0.5839%
CC(C)c1nc(C2CCCN2CC(=O)Nc2nncs2)no1 (configuration not stated) | -0.6487%
COCC1CN(Cc2ccc(C)o2)Cc2nnn(C)c21.O=C(O)C(F)(F)F (configuration not stated) | 3.893%
CC(NCc1ccncc1)c1cc(F)ccc1N1CCN(C)CC1 (configuration not stated) | -0.924%
Cn1cnnc1C1CCCN(C(=O)c2cc(Cl)c3c(c2)OCO3)C1 (configuration not stated) | -3.548%
CC(=O)Nc1nc(SCc2ccc3c(c2)OCO3)ns1 | 70.31%
Cc1c(C2CCCN(C(=O)OC(C)(C)C)C2)n2c(nc1=O)CCC2 (configuration not stated) | 101.7%
Cc1cccc(CN2CCO[C@H]3[C@@H](OCc4ccncc4)CC[C@@H]32)n1.O=C(O)C(F)(F)F.O=C(O)C(F)(F)F.O=C(O)C(F)(F)F | 103.5%
COc1cccc([C@H]2CN(C(=O)c3nnc4n3CCCC4)C[C@@H]2N)c1 | -27.9%
O=C(C1=NN(Cc2ccccc2)c2ccccc2S1(=O)=O)N1CCCC1 | 25.7%
COc1ccc(CN(C)[C@@H]2CN(C(=O)c3cnn(C)c3)C[C@H]2O)cc1 | 88.16%

Structure (SMILES) | Percent Effect
Cc1nnc(CSc2ccc(C(F)(F)F)cn2)o1 | -11.49%
CCn1cnnc1CNC(=O)N1CCN(CC(C)C)CC1 | 151.2%
O=c1n(Cc2ncccn2)nc(C2CCNCC2)n1-c1ccccc1 | 0.768%
Cc1ccc(C(=O)NCC(O)CN2CCCC2=O)c(C)c1 (configuration not stated) | -3.657%
O=C(O)CSc1nnc(-c2cn[nH]c2)n1-c1ccccc1Cl | -15.15%
CCOCCn1nc(C2CCNCC2)n(Cc2ccccc2)c1=O | -5.43%
CCn1c(C)nnc1CN(C)C1CCN(Cc2nnc(C3CC3)o2)C1 (configuration not stated) | 99.37%
CC(CC(=O)Nc1ccc(C(=O)N(C)C)c(Cl)c1)n1cccc1 (configuration not stated) | -5.842%
O=C(NCCc1nncn1C1CC1)C1(c2ccccc2)CCC1 | -10.81%
O=C(O)C(F)(F)F.O=C(O)C(F)(F)F.O=C(O)C(F)(F)F.c1cncc(COCC2CN(Cc3cccnc3)Cc3ccnn3C2)c1 (configuration not stated) | 11.05%
CCC[C@@H]1CN(S(=O)(=O)c2ccc(C)c(F)c2)C[C@H]1N(C)C | -4.153%
Cc1ccc(C(=O)Nc2cc(C(N)=O)ccc2N2CCCCC2)cc1F | -3.619%
c1ncn(CC2CCCN(Cc3noc(C4CC4)n3)C2)n1 (configuration not stated) | 115%
CN(C(=O)c1ccncc1Cl)c1ccccc1S(C)(=O)=O | -0.2522%
Cn1cnc2c1C(COCC1CC1)CN(Cc1ccsc1)C2 (configuration not stated) | 3.226%
CN(C)C(=O)CO[C@H]1CN(Cc2nccs2)[C@@H]2COC[C@H]12.O=C(O)C(F)(F)F | 104.4%
CN(C)c1cccc(C(=O)Nc2cnn(CC(N)=O)c2)c1 | -9.995%
Cc1cccc(-c2nccn2-c2cccc(CC(=O)O)c2)n1 | -5.138%
Cc1cc(CN2CC[C@H]3C[C@H](C(=O)Nc4cccnc4C)O[C@@H]3C2)no1.O=C(O)C(F)(F)F.O=C(O)C(F)(F)F | 0%
Cc1nc(S(=O)(=O)N2CCc3[nH]nc(CCC(C)C)c3C2)cn1C | 14.04%
COc1cccc(N2CCN(CCC(=O)NC3CCCCC3)CC2)c1 | 105.3%
O=C(CSc1ccccc1)N1CCC(N2CCCCC2=O)CC1 | -3.003%

Structure (SMILES) | Percent Effect
CC(C)Oc1ccccc1-c1cc(CN)ccc1F | 10.62%
CCc1ncnc(N2CCOCC2CCO)c1F (configuration not stated) | 97.7%
Cl.Cl.c1csc(CN2CCc3c(CNc4nncs4)cncc3C2)c1 | 13.01%
COCC1CC2(CCN(Cc3nc(C)cs3)CC2)CO1 (configuration not stated) | 102%
Cc1nnc2n1CCN(C(=O)c1cn(-c3ccccc3Cl)nn1)C2 | -0.6863%
CN(C)C(=O)N1CCN(Cc2cnc(-c3ccsc3)s2)CC1 | -2.871%
CN(Cc1csc(-c2cccs2)n1)C(=O)CCn1ccccc1=O | -2.021%
O=C(O)C(F)(F)F.O=C(O)C(F)(F)F.c1cc(CN2CCc3ncnc(C4CCOC4)c3CC2)ccn1 (configuration not stated) | 0.007603%
CCOCc1nn(CC2CC2)c2c1CN(C(=O)c1ccno1)CC2 | 13.02%
Cc1cnc(-c2nc(C3CCN(Cc4ccccc4O)CC3)no2)cn1 | 140.6%
Cc1ccc(Nc2nccc(C3CCN(C(=O)CO)C3)n2)nc1 (configuration not stated) | 147.3%
CCC(NCc1ccccc1C)c1ccccc1OCC(=O)NC (configuration not stated) | -1.01%
Cc1cc(NC(=O)CNC(C)(C)c2nc(C)c(C)s2)no1 | -14.55%
CCC[C@@H]1CN(Cc2ccc(N(C)C)nc2)C[C@H]1N(C)C | -0.1894%
O=C(CCNc1ncccn1)NCc1ccc(Br)s1 | 9.501%
COc1ccccc1OCCC(=O)N1CCCC1Cn1cc(C)cn1 (configuration not stated) | -7.788%
Cc1ccsc1C(=O)Nc1cc(Br)c(=O)n(C)c1 | -6.468%
c1coc(-c2nnc([C@H]3CCN(Cc4ccc5c(c4)OCO5)C3)o2)c1 | -14.45%
Cc1cc(C)n(-c2cccc(NC(=O)N3CCC[C@@H]3CO)c2)n1 | -12.47%
